# Screening data as filed in PubChem.
# Hits are enriched below; roughly 3.4% of the tested compounds scored in any of these assays.
# PAX8 reporter: inhibitors of PAX8 transcriptional activity in RMG-I cells | 360,000 compounds, 1.2% hits | RMG-I TPO-luciferase reporter, SteadyGlo, 24 h | inhibition, % at 12.6 µM;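 active = mean replicate inhibition at least 60% with every replicate also reaching 60%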;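 also: luciferase light reporting Pax8 driven TPO promoter activity; plate controls were median of neutral control wells for no effect and mitoxantrone controls for full effect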
# SIRT5 block: sirtuin-5 (human) deacylase inhibition; AID 652115; Purified SirT5, succinyl-peptide AMC, trypsin-coupled fluorescence; Q9NXA8; 330,000 compounds, 1.1% hits; inhibition, % at 15 µM; in the data active = inhibition above about 15%
# Target sequence (Q9NXA8 whole entry, looked up): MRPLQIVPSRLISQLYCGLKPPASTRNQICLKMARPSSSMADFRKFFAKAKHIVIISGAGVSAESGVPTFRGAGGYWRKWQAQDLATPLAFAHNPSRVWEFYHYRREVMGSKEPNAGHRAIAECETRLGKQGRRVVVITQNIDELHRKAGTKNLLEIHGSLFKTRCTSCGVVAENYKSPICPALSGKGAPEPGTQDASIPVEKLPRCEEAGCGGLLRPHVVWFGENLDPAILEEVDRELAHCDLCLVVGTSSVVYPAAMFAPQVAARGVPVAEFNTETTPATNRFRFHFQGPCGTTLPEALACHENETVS
# EWS-Fli block: inhibitors of EWS/Fli oncoprotein transcriptional activity; A673 NR0B1-luciferase reporter, viability-normalised; inhibition, % at 12.6 µM; 350,000 compounds, 0.67% hits; AID 651661;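 active = mean inhibition of at least 50% after viability correction, with every replicate also passing that limit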;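 also: firefly luciferase signal divided by Alamar Blue viability fluorescence both relative to DMSO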
# LGR2 antag: blocks bursicon-induced cAMP signaling via Drosophila LGR2 | inhibition, % at 9.99 µM | HEK293 LGR2, CRE-luciferase, bursicon-stimulated, 4 h | 380,000 compounds, 0.35% hits | AID 720647;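 active = drop in luminescence signal, shown as inhibition above about 50% in the replicate tests, limit read from the data, passing the limit was not always enough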;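 also: agonist challenge used bursicon conditioned medium at about half maximal strength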
# rRNA inh HTS: inhibits bacterial ribosomal RNA function over humanized ribosomes. 350,000 compounds, 1.6% hits. GFP signal change (wild-type ribosome), % (no concentration beside the values). E. coli WT GFP vs humanized-ribosome RFP mutants, fluorescence, 24 h; hits give low values; DMSO median 0, no signal -100;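 active = significant combined selectivity score with lowered wild-type GFP, culture density cut under 30%, mutant RFP and density less affected; inactive = any of these conditions unmet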
# PGC1a acetyl inh: modulators of PGC1a acetylation | inhibition, % at 15.6 µM | AID 651687 | U2OS PGC1a acetylation, AlphaScreen anti-acetyl-lysine; with virally co-expressed GCN5 acetyltransferase | 350,000 compounds, 0.17% hits;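 active = every replicate shows inhibition of at least 40%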;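 also: 0% = neutral control wells and 100% = positive control wells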
# Starred values were filed as active, the others as inactive; · = no result shown; ! = not active in a repeat.
SMILES,PAX8 reporter,SIRT5 block,EWS-Fli block,LGR2 antag,rRNA inh HTS,PGC1a acetyl inh
C[C@@H]1CCCCO[C@@H](CN(C)Cc2ccc(Cl)c(Cl)c2)[C@@H](C)CN([C@@H](C)CO)C(=O)c2cc(NS(=O)(=O)c3ccccc3)ccc2O1,68.2*,·,2.4,-11.7,-1.0,1.6
C[C@@H]1CN([C@@H](C)CO)C(=O)c2cc(C3=CCCCC3)cnc2O[C@@H]1CN(C)Cc1cccnc1,-2.0,-1.4,-2.5,22.0,3.5,0.5
CC(C)NC(=O)N(C)C[C@H]1Oc2ncc(-c3ccc(C(=O)N(C)C)cc3)cc2C(=O)N([C@@H](C)CO)C[C@H]1C,·,-5.5,-6.4,-6.5,3.8,-21.1
Cc1ccc2nc3c(cc(S(=O)(=O)c4ccccc4)c(=N)n3Cc3ccco3)c(=O)n2c1,-24.6,-1.2,-9.4,-24.3,-21.1*,-1.5
CN1C(=O)c2cc(NC(=O)c3cccs3)ccc2OC[C@H]2O[C@H](CC(=O)NCC(F)(F)F)CC[C@@H]21,1.9,-2.9,-18.1,-1.6,-0.9,-4.6
COc1ccc(N=C2S/C(=C\c3ccc(OCC(=O)O)cc3)C(=O)N2CCc2c[nH]c3ccccc23)cc1,-1.8,49.8*,20.5,7.9,-3.2,9.9
COc1ccc([Si](C)(C)[C@H]2[C@H](CCO)O[C@@]3(C(=O)N(Cc4ccccc4)c4ccc(N5CCC5=O)cc43)[C@@H]2C)cc1,110.0*,17.3*,5.7,·,·,5.5
O=C(Cn1ncc2c1-c1ccccc1OC2)N1CCc2ccccc21,20.5,-5.0,-3.5,23.2,-3.1,·
CC1=CC(=O)c2ccccc2C1=O,2.4,-2.5,-4.8,-7.1,-2.8,-1.8
Cc1ccc(S(=O)(=O)Nc2cccc3c2O[C@H](CN(C)S(=O)(=O)c2ccc(C)cc2)[C@H](C)CN([C@@H](C)CO)C3=O)cc1,-13.8,-2.0,10.5,-35.8,1.3,6.2
COc1cccc(NC(=O)N2CCN(c3nc(-c4cccc(OC)c4)cs3)CC2)c1,28.5,-0.7,-4.9,-5.1,-30.2*,-2.5
CCCNC(=O)CSCc1nc(-c2ccc(SC)cc2)oc1C,-3.2,-2.5,17.7,-15.9,-19.6,·
Cc1ccc2oc(=O)n(CCOc3ccccc3C)c2c1,15.2,-3.5,-9.1,-7.3,11.7,-9.0
O=C(C[C@H]1CC[C@@H]2[C@H](COC[C@H](O)CN2S(=O)(=O)c2cccc(Cl)c2)O1)Nc1ccccc1,0.4,0.9,7.1,2.5,-5.7,-6.6
C[C@@H]1CN([C@@H](C)CO)C(=O)CCCn2nncc2CO[C@@H]1CN(C)C(=O)Nc1cccc2ccccc12,12.4,-3.1,5.8,-1.9,-8.0,-3.0
Cn1c(=O)c2cc(S(=O)(=O)NCCC(=O)NCc3ccccc3Cl)ccc2n(C)c1=O,·,·,·,-11.9,·,46.6*
CCCNC(=O)N(C)C[C@@H]1Oc2ncc(Br)cc2C(=O)N([C@@H](C)CO)C[C@H]1C,-19.3,-4.2,-7.9,10.8,4.5,3.7
C[C@H]1CCCCO[C@H](CN(C)Cc2ccc(C(F)(F)F)cc2)[C@@H](C)CN([C@@H](C)CO)C(=O)c2cc(NC(=O)c3ccccc3)ccc2O1,84.6*,0.5,20.6,5.6,-2.2,9.9
CCCC(=O)Nc1ccc2c(c1)C(=O)N(C)C[C@H](OC)[C@@H](C)CN(Cc1cncnc1)[C@@H](C)CO2,-6.6,-1.0,-0.6,-2.1,2.4,7.7
COC(=O)[C@@H]1[C@@H](CO)[C@@H]2Cn3c(ccc(-c4ccccc4F)c3=O)[C@@H]2N1Cc1ccccc1,1.2,4.3,4.4,-4.7,-4.7,·
OC[C@@H]1CC[C@@H]2O[C@H](CCc3ccc(C#Cc4ccccc4)cc3)[C@H](n3cc(-c4ccccc4)nn3)C[C@@H]2O1,21.7,1.3,3.1,·,·,·
COc1ccc(CC(=O)Nc2ccc(C(=O)NCC(C)C)cc2)cc1,1.3,18.1*,·,-10.1,9.8,1.8
C[C@H](CO)N1C[C@H](C)[C@H](CN(C)C(=O)c2ccccc2)Oc2cc(/C=C/c3ccccc3)ccc2S1(=O)=O,40.3,0.2,8.4,-5.1,-6.2,-21.9
O=[N+]([O-])c1cc(S(=O)(=O)Oc2ccccc2)ccc1Cl,10.1,-2.3,22.0,68.0*,-45.1,·
CCCCc1nnc(NC(=O)CCS(=O)(=O)c2ccc(Cl)cc2)s1,76.8*,-5.4,-22.8,8.6,5.0,-5.9
SMILES,PAX8 reporter,SIRT5 block,EWS-Fli block,LGR2 antag,rRNA inh HTS,PGC1a acetyl inh
COc1ccc(S(=O)(=O)Nc2ccc3c(c2)C(=O)N([C@@H](C)CO)C[C@@H](C)[C@H](CN(C)Cc2ccncc2)OCCCC[C@H](C)O3)cc1,-0.5,17.1*,-6.9,-6.4,-2.3,0.4
CO[C@H]1CN(C)C(=O)c2ccc(NS(=O)(=O)c3ccccc3)cc2OC[C@@H](C)N(C)C[C@H]1C,·,2.7,-0.3,9.3,0.1,0.9
COC(=O)c1nn(-c2ccccc2)c(Sc2ccc(Br)cc2)c1/C=N/O,·,-0.4,·,-0.9,-19.9*,·
C[C@H]1CN([C@@H](C)CO)S(=O)(=O)c2ccc(/C=C/c3ccccc3)cc2O[C@H]1CN(C)Cc1ccccc1,-17.5,21.5*,13.1,·,·,0.5
O=C(N/N=C/c1cc(Br)c(Br)o1)c1ccc2c(c1)OCCO2,-129.2,0.1,-118.2,-48.1,2.8,-10.0
C#CC(=O)N(c1cccc(OC)c1)C(C(=O)NC1CCCC1)c1cccs1 (stereo not drawn),·,3.6,43.6,103.9*,-12.7,93.0*
COC(=O)C1=C(C)N(Cc2cccc(C(F)(F)F)c2)C(=NCc2ccc(OC)cc2)NC1c1cccc(Cl)c1 (stereo not drawn),37.2,·,46.2,58.6*,-54.3,·
C[C@H]1CCCCO[C@H](CN(C)Cc2ccncc2)[C@@H](C)CN([C@@H](C)CO)C(=O)c2cc(NS(=O)(=O)c3ccccc3)ccc2O1,-6.1,-7.8,0.3,-14.3,0.8,72.8*!
O=C(CSc1nnc(-c2ccccc2F)n1C1CC1)Nc1ccc2[nH]c(=O)[nH]c2c1,8.4,-5.4,2.8,-0.4,-2.1,·
O=C(N/N=C/c1ccco1)c1cc([N+](=O)[O-])cc([N+](=O)[O-])c1,-14.6,1.4,82.1*,20.9,12.1,·
COc1ccc(C(=O)NC(=S)Nc2ccc(CN3CCOCC3)cc2)cc1Br,3.8,15.7*,·,9.9,-21.5*,10.1
CCCc1cc(=O)oc2c3c(cc(OCC(=O)NCC4CCC(C(=O)O)CC4)c12)OC(C)(C)CC3 (stereo not drawn),·,-77.6,8.9,·,-39.2*,6.6
CSCCCNC(=S)N1CCN(c2ccc(C(C)=O)cc2)CC1,6.4,·,-5.6,-3.2,-6.8,-22.1
COc1ccc(C(=O)Nc2ccc3[nH]c(-c4cccc(OC)c4)cc(=O)c3c2)cc1,39.2,-1.7,57.4*,-1.1,5.8,·
COCC(=O)N(C)C[C@@H]1Oc2ncc(-c3ccccc3C)cc2C(=O)N([C@H](C)CO)C[C@@H]1C,·,-3.6,-27.0,13.3,1.9,-1.5
Cc1c([N+](=O)[O-])cc(C(=O)Nc2ccc(NC(=O)c3ccco3)cc2)cc1[N+](=O)[O-],-5.7,19.3*,10.4,-0.8,2.0,-35.5
O=C(C[C@H]1CC[C@H]2[C@@H](COC[C@@H](O)CN2C(=O)c2cccnc2)O1)NCc1ccccc1,-7.6,-2.9,5.0,-15.9,1.1,4.3
C[C@H](CO)N1C[C@H](C)[C@H](CN(C)Cc2ccccc2)Oc2ccc(NC(=O)Nc3ccc4c(c3)OCO4)cc2CC1=O,0.1,-6.4,3.1,-6.7,-4.3,8.6
